HT1080 IDH1KD tx: HT-1080 IDH1 knockdown cell toxicity (counter line); HT-1080 IDH1 knockdown viability, ATP luminescence, 48 h; Potency, µM (titrated, usually from 46.1 µM), inactives show at the highest dose activity, negative = toxicity, hits mostly cytotoxic; 2% of 360,000 active;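 also: 0% = DMSO wells and -100% = cell-free medium wells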
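% activity derives from luminescence (CellTiter-Glo), normalised to DMSO and no-cell wells. HT-1080-IDH1KD cells, 750/well, had 48 h compound exposure at 37 °C.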
TDP1 cell CPT: DT40-hTDP1 cell growth loss with CPT. Potency, µM (highest dose often 46.2 µM), for inactives: at the highest dose activity change, negative = growth inhibition, most hits filed as inhibitors. 12% of 420,000 active. chicken DT40 Tdp1-/-;hTDP1 cells + 20 nM CPT, ATP luminescence, 48 h; also: % is scaled to controls: 0 for no effect and ±100 for the full control effect; nearly all actives have a fitted effect of over 55% in size
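Chicken DT40 Tdp1-/- cells complemented with human TDP1, 400 cells/well, exposed to compounds plus 20 nM camptothecin for at least 48 h at 37 C; viability read as ATP content by CellTiter-Glo luminescence.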
HepG2 tox: HepG2 cytotoxicity, counter-screen for TGF-b inhibitors; HepG2 CAGA-GFP viability, ATP luminescence, 18 h; Potency, µM (titrated, usually from 46.1 µM), for the others: at the top dose activity change, negative = cytotoxicity, most hits filed as cytotoxic; 0.76% of 410,000 active; AID 588856
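CellTiter-Glo luminescence gave cytotoxicity after 18 hours at 37 degrees C. The cells were HepG2 CAGA-GFP in 1% FBS DMEM, stimulated with 500 pg/mL TGF-beta after compound addition. %Activity was normalised to no-cell wells (complete cell-killing) and DMSO (no toxicity), and curves were fitted and classified.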
HT1080NT lethal: kills 2HG-producing HT-1080-NT fibrosarcoma cells. HT-1080-NT fibrosarcoma viability, CellTiter-Glo ATP luminescence, 48 h. Potency, µM (doses to about 46.1 µM), without a hit: top-dose activity, negative = less viability, most hits filed as cytotoxic. 1.6% of 360,000 active;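 also: NT is the 2HG producing partner of a matched IDH1 knockdown line; 0% = DMSO-treated cells and -100% = media-only wells without cells; nearly all actives have a fitted effect of over 55% in size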
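HT-1080-NT fibrosarcoma cells (2HG-overproducing), 750 cells/well in RPMI with 5% FBS, dosed after 2 h and incubated 48 h at 37C. CellTiter-Glo luminescence normalized to DMSO and no-cell wells; concentration-response curves fitted and classed.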
TGFb SMAD3 inh: inhibitors of TGF-b signaling; 1.2% of 410,000 active; Potency, µM (top dose mostly 46.1 µM), inactives show at the top dose activity, negative = inhibition, hits mostly inhibitors; HepG2 CAGA-GFP TGF-b/SMAD3 reporter, GFP fluorescence, 18 h; TGF-beta stimulated, 500 pg/mL final; also: % is scaled to controls: 0 for no effect and ±100 for the full control effect; nearly all actives have a fitted effect of over 65% in size
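HEPG2 CAGA-GFP reporter cells (1000/well, DMEM with 1% FBS) received compounds, then recombinant TGF-beta at 500 pg/mL final for 18 hours at 37 degrees C. Per-cell GFP summed per well was normalised to unstimulated and stimulated DMSO controls before curve fitting.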
DT40 TDP1 no CPT: qHTS for Inhibitors of human tyrosyl-DNA phosphodiesterase 1 (TDP1): qHTS in cells in absence of CPT. Potency, µM (doses to about 46.2 µM), without a hit: at the top dose activity change, negative = growth inhibition, usual class: inhibitors. DT40 Tdp1-/- hTDP1 cells, no CPT, ATP luminescence, 48 h. 15% of 420,000 active; also: % is scaled to controls: 0 for no effect and ±100 for the full control effect; nearly all actives have a fitted effect of over 55% in size
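No-CPT arm: Tdp1-/-;hTDP1 DT40 cells (400/well) plus compounds, incubated ≥48 hr at 37 °C. Readout CellTiter-Glo luminescence.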
* = called active by the depositor; ? = inconclusive; · = no result shown; ! = a repeat was not active; [ ] = another dose, or the depositor's remark. An excerpt weighted towards active compounds, which were near 17% of everything screened. Calls follow the shape of the dose curve; as a rule, active = well fitted curve in the direction sought with a large enough effect; inconclusive = small, poorly fitted or top-dose-only effect, or another doubt; inactive = no such curve, though single readings can be large; an effect the other way counts as inactive or inconclusive. Potency is read from the fitted curve at half-maximal effect.

SMILES	HT1080 IDH1KD tx	TDP1 cell CPT	HepG2 tox	HT1080NT lethal	TGFb SMAD3 inh	DT40 TDP1 no CPT
O=C(CC[C@H]1O[C@@H](n2ccc(=O)[nH]c2=O)[C@H](O)[C@@H]1O)NC1CCN(Cc2ccccc2)C1 (some centres not stated)	19%	19%	-5%	18%	-24%	-1%
Cn1c(=N)n(CC(=O)C(C)(C)C)c2ccccc21	-1%	?	-6%	-1%	?	-49%
O=C(/C=C/c1ccncc1)c1ccc2c(c1)OCCO2	18µM*	?	-88%	?	?	15µM*
Cc1nc(-c2cccc(F)c2)sc1CCNC(=O)C(=O)Nc1ccc2c(c1)OCO2	·	?	-20%	·	-2%	-18%
Cc1cccc(N(C)S(=O)(=O)c2csc(C(N)=O)c2)c1	11%	4%	3%	-2%	5%	7%
CC1CCN(Cc2nc3c(c(=O)n(C)c(=O)n3C)n2CCCc2ccccc2)CC1	11%	?	-76%	0%	-6%	16µM*
O=C(NCCCN1CCOCC1)c1cc(-c2ccc(Cl)c(Cl)c2)on1	2%	?	-10%	-6%	20%	16µM*
Cn1nnnc1SCCNCc1ccccc1F	11%	-14%	0%	18%	11%	-6%
CCOC(=O)c1nc(NNC(=O)c2ccc([N+](=O)[O-])cc2)sc1C	7.3µM*	?	-55%	?	?	?
CCOC(=O)c1ccc(CNCc2ccccc2)cc1	19%	-9%	-10%	5%	1%	?
Cc1ccc(N2CC(C(=O)Nc3nnc(SCC(=O)N4CCOCC4)s3)CC2=O)cc1 (configuration not stated)	8%	14%	3%	4%	1%	9%
COCCNC(=O)c1cc2n(n1)CCCN(Cc1ccc(C)cc1)C2=O	·	-16%	-2%	·	-8%	-4%
CCCCNC(=O)C1(C)CCN1C(=O)c1cc(C)n(C(C)(C)C)n1 (configuration not stated)	2%	?	2%	24%	-7%	?
O=C(NCc1ccco1)c1cnn2c1NC(c1ccccc1)CC2C(F)(F)F (configuration not stated)	-14%	18µM*	0%	-12%	19%	-12%
CCOc1ncccc1C(=O)N1CCN(Cc2ccc3c(c2)OCO3)CC1	-6%	-13%	-17%	-1%	?	-23%
COC(=O)C1=CN(c2ccc(F)cc2)C(N)=C(C#N)C1c1cccc(F)c1 (configuration not stated)	23µM*	7.3µM*	·	?	·	12µM*
COc1cc(C(=O)NCc2nnc(SCC(=O)NC3CCCC3)o2)cc(OC)c1OC	11%	9%	2%	7%	6%	5%
Cc1ccccc1CN1CCNC(=O)C1CC(=O)NC1CCCCCCC1 (configuration not stated)	-15%	?	7%	-14%	0%	-23%
Cc1cc(F)ccc1-c1cc(C(=O)NCC2CCCCC2)[nH]n1	-3%	21µM*	-20%	-8%	?	?
COc1ccc(OC)c(NC(=O)N2CCCC(C(=O)c3ccccc3OC)C2)c1 (configuration not stated)	2%	?	-2%	9%	6%	-4%
COc1ccc(C(N)c2csc(Nc3nncc4ccccc34)n2)cc1 (configuration not stated)	?	?	-66%	?	13µM*	?
Cc1cc(NC(=O)C(C)(C)Oc2ccc(Cl)cc2)cc(-c2nc3ncccc3o2)c1O	·	8%	-6%	·	-5%	3%
Cc1cc(C)cc(C(O)c2ncc(-c3ccccc3Cl)[nH]2)c1 (configuration not stated)	21µM*	?	-33%	?	?	?
O=C(c1ccccc1)N1CCN(C(=O)c2nn3c(C(F)(F)F)cc(-c4ccccc4)nc3c2Br)CC1	8%	?	2%	23%	-1%	18µM*
Cn1nnnc1SCCCNCc1cc(Cl)ccc1OCc1ccccc1F	·	21µM*	-56%	·	-20%	8.2µM*
SMILES	HT1080 IDH1KD tx	TDP1 cell CPT	HepG2 tox	HT1080NT lethal	TGFb SMAD3 inh	DT40 TDP1 no CPT
COCCOC(=O)C1=C(C)NC(C)=C(C(=O)OC(C)C)C1c1cccc([N+](=O)[O-])c1 (configuration not stated)	-18%	?	-5%	15%	-19%	15µM*!
COc1ccccc1N(C)C	·	-2%	-32%	·	4%	3%
Cn1c(CNC(=O)c2ccc3c(c2)OCO3)nnc1SCC(=O)Nc1ccc(F)cc1F	6%	5%	4%	0%	-5%	-7%
CC1=C(c2ccc(C(C)C)cc2)S(=O)(=O)NC1=NCCCN1CCN(c2ccccc2F)CC1	·	?	-22%	·	?	?
CC(C)(C)c1ccc(C(=O)NNc2cc(N3CCCCC3)nc(N3CCCCC3)n2)cc1	-20%	26µM*	-36%	-2%	-2%	?
CCC(=O)N[C@@H]1c2ccccc2C2(CCN(Cc3ccccn3)CC2)[C@H]1OC	·	6%	·	·	·	-6%
CS(=O)(=O)N1CCc2cc(C(=O)Nc3ccc(O)cc3)ccc21	-7%	6%	-7%	-5%	0%	0%
COc1ccc(Cl)cc1C(=O)Nc1ccc2nc(Nc3cccc(Cl)c3)cc(C)c2c1	·	21µM*	-28%	·	-3%	12µM*
CCOC(=O)N1CCN(C(=O)CSCC(=O)Nc2nc(-c3ccc(Cl)s3)cs2)CC1	?	15µM*	-36%	0%[9.24 µM]	-8%	18µM*
O=C(CCC(=O)CCN1CCCCC1)CCN1CCCCC1	-7%	13µM*	1%	-5%	-5%	21µM*
O=C(c1cccn2c(=O)c3ccc(Cl)cc3nc12)N1CCN(Cc2ccc3c(c2)OCO3)CC1	3%	?	4%	10%	-1%	18µM*
CSCCC(C(=O)Nc1c(C)cccc1C)N1CCC(Cc2ccccc2)CC1 (configuration not stated)	?	16µM*	-33%	?	?	18µM*
